This is an account of results in ChEMBL document CHEMBL4513147, “CO-ADD screening of Armstrong State University (GA, USA) compounds”.

Among all 21,000 compounds or so, fewer than 10 showed an effect of 50% or more. The list is a sample of the results. Measured potencies and affinities stand elsewhere.

A word on the Inhibition: it is the relative decrease from the control value, in per cent.

This experiment relates to Acinetobacter baumannii. Particulars: Concentration 32 ug.mL-1; ASSAY_TEST Inhibition of Bacterial Growth; detection method Absorption (OD600); MEDIA CAMHB; plate type 384well; NBS; CORNING #3640; time 18 hr.
As to `COc1ccc2c(c1)CCC(=Cc1cccnc1Br)C2=O`, the Inhibition is recorded as -2.26%.
